A selection: hits, their analogues and other compounds. The true share with any hit is near 4.3%.
rCAG binder-1: binds r(CAG) RNA repeats | r(CAG) RNA repeat, TO-PRO-1 dye displacement fluorescence | inhibition, % at 3 µM | 370,000 tested, 1.3% active | AID 651821;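 active = inhibition above the plate cutoff, the mean of all test compounds on that plate plus 3 SD, cut at about 35% in these data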;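 also: 0% = DMSO alone and 100% = 100 µM mitoxantrone as full dye displacement; higher means more dye released from RNA so lower well fluorescence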
NadD block: inhibitors of Staphylococcus aureus NadD | purified NadD enzyme, colorimetric absorbance read-out | inhibition, % at 20 µM | 360,000 tested, 0.78% active | AID 602399; in the data active = inhibition above about 26%
NR3A LBD binder: modulates the human NR3A ligand-binding domain | NR3A LBD differential scanning fluorimetry, Tm shift; 0% = protein alone, 100% = glycine-bound protein | Tm shift relative to glycine control, % at 25 µM | 340,000 tested, 2.5% active;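 active = melting temperature shift of at least 10% of the positive control shift, at one fixed dose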
FAS TE block: inhibitors of human fatty acid synthase thioesterase domain; P49327; recombinant FAS-TE, OMFH fluorogenic substrate, fluorescence endpoint; inhibition, % at 15 µM; 360,000 tested, 0.67% active; AID 602261;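 active = compounds whose normalised, plate-corrected inhibition of enzyme fluorescence in the single-dose primary screen is 50% or more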;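 also: 0% = DMSO with enzyme and 100% = substrate without enzyme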
rCAG bind conf: r(CAG) RNA repeat binding, confirmation. shares compounds with rCAG binder-1. TO-PRO-1 dye displacement fluorescence. inhibition, % at 3 µM. 4,300 tested, 70% active;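 active = inhibition above a per-plate cutoff, the mean inhibition of sample wells plus 3 SD, cut at about 35% in these data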;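 also: loss of TO-PRO-1 fluorescence as compound displaces dye from 1x1 AA loop RNA; 0% = DMSO only wells and 100% = 100 µM mitoxantrone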
DNA CAG counter: disrupts DNA CAG TO-PRO-1 complex, flagging rCAG hits; shares compounds with rCAG binder-1; d(CAG) DNA oligo TO-PRO-1 dye displacement, fluorescence; inhibition, % at 3 µM; 4,300 tested, 94% active;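 active = inhibition above its plate's cutoff, the mean test-well inhibition plus 3 SD, cut at about 4.8% in these data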;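 also: 0% = DNA dye mix with DMSO and 100% = 100 µM mitoxantrone; hits displace the dye from DNA and so lower well fluorescence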
dCAG dye DR: counter-screen for rCAG binders: inhibitors of DNA CAG TO-PRO-1 complex. shares compounds with rCAG binder-1. DNA CAG/GTC duplex TO-PRO-1 dye displacement fluorescence. IC50, µM. 250 tested, 20% active; in the data active = IC50 below about 10 µM
dCAG DNA bind: DNA CAG dye complex inhibition, late stage dose response; d(CAG) DNA duplex TO-PRO-1 dye displacement, fluorescence; 30 tested, 80% active; IC50, µM; shares compounds with rCAG binder-1; AID 720649
rCAG binder-2: r(CAG) repeat RNA binding, TO-PRO-1 displacement; shares compounds with rCAG binder-1; r(CAG) RNA TO-PRO-1 dye displacement, fluorescence; IC50, µM; 30 tested, 100% active
* marks the source's active call; other numbers are inactive results; i = inactive; / = no result shown. Unless noted, no rule for the calls is given here.

SMILES	rCAG binder-1	NadD block	NR3A LBD binder	FAS TE block	rCAG bind conf	DNA CAG counter	others
Cc1ccc(N2CCN(/N=C\c3cccnc3)CC2)cc1	-0.3	/	/	/	/	/
CCc1c(Cc2cccc(F)c2)ncn1CCc1ccccc1OC	-0.7	/	/	/	/	/
CCc1ccc(NC(=O)C(C)Sc2nc(-c3ccco3)c(C#N)c(=O)[nH]2)cc1 (configuration not stated)	79.5*	4.4	-3.8	13.6	69.6*	32.7*	dCAG dye DR=9.65*;dCAG DNA bind=3.34*;rCAG binder-2=1.14*
CSc1ccc(/C=C/C(=O)NC(=O)c2ccccc2O)cc1	38.2*	0.4	2.4	3.6	25.9	8.7*
Cc1ccc(NC(=O)CC2S/C(=N/N=C/c3c[nH]c4ccccc34)NC2=O)cc1 (configuration not stated)	47.4*	9.2	11.4*	0.7	64.2*	23.4*
O=C(N[C@@H](Cc1cccnc1)C(=O)N1CCC[C@H]1C(=O)NCCc1ccccc1Cl)c1ccc(Cl)cc1Cl	-0.5	/	/	/	/	/
COC(=O)C1CN(C2CCCC2)CCS(=O)(=O)N1Cc1cn(Cc2ccc(OC)cc2)nn1 (configuration not stated)	-0.6	/	/	/	/	/
COc1cc(/C=C(\NC(=O)c2ccccc2)C(=O)NCC(=O)O)c([N+](=O)[O-])cc1OC	-0.3	-2.0	-6.7	-11.8	/	/
O=C(c1cc(Br)c(Br)s1)N1CCN(C/C=C/c2ccccc2)CC1	35.7*	-4.5	-18.6	49.1	2.9	3.1
Cc1onc(-c2c(Cl)cccc2Cl)c1/C(N)=N/OC(=O)C1CC1	-2.4	-4.8	0.4	-0.7	/	/
COCCN1C(=O)[C@H]2C[C@@]13O[C@H](c1ccccn1)N=C3CC1c3ccccc3C[C@@]12C (some centres not stated)	-0.8	/	/	/	/	/
COc1ccccc1Cc1c(-c2ccc(C)cc2)nc2ccc(C)cn12	4.8	/	/	/	/	/
Cc1ccc(-c2nc3ccc(Cl)cn3c2Cc2ccccc2C(F)(F)F)cc1	42.0*	13.8	/	20.8	33.5	6.8*
Cc1nc(NS(=O)(=O)c2ccccc2)sc1C(=O)NN	83.4*	-1.0	-1.5	-3.4	9.2	4.1
COc1cc(/C=N/NC(=O)c2cccc([N+](=O)[O-])c2)cc(OC)c1O	0.8	0.0	3.7	8.4	/	/
Cc1cccc(OCC(=O)Nc2cc(NC(=O)COc3cccc(C)c3)cc(C(=O)O)c2)c1	62.6*	2.4	-0.9	1.8	61.4*	22.3*
CCOc1cc(/C=C2\SC(=O)N(c3ccc(O)cc3)C2=O)ccc1O	4.8	-4.0	0.3	-8.6	/	/
COc1ccc(CN2C(=O)CN(S(C)(=O)=O)CC2(C)c2nnnn2C2CCCCC2)cc1 (configuration not stated)	1.6	/	/	/	/	/
O=C(O)/C(CC(=O)c1ccc(Cl)cc1)=N/Nc1ccc([N+](=O)[O-])cc1[N+](=O)[O-]	91.7*	7.8	21.1*	42.7	89.5*	66.1*
N#Cc1c(-c2ccco2)nc(SCC(=O)Nc2cccc(Cl)c2)[nH]c1=O	72.1*	14.2	-1.4	11.7	72.0*	27.3*	dCAG dye DR=i
COC(=O)[C@]12C[C@H](CC(=O)NCc3ccc(OC)c(OC)c3)C(=O)N(CCc3ccc(OC)c(OC)c3)C1=C[C@H](C(C)(C)C)O[C@@H]2C	3.2	/	/	/	/	/
CN(C(=O)c1cccc(NC(=O)Cc2ccc(NC(=O)C3CCCN(C(=O)c4ccccc4)C3)cc2)c1)C1CC1 (configuration not stated)	3.9	/	/	/	/	/
Cc1noc(NS(=O)(=O)c2ccc(NC(=O)C(CC(C)C)N3C(=O)c4ccccc4C3=O)cc2)c1C (configuration not stated)	62.5*	6.2	-6.1	-1.4	45.2*	15.2*
